Holding throughout (experiment): NCI-60 one-dose screen, 48 h (100 = growth as untreated, 0 = no growth, -100 = all killed)
For one experiment, the system named is SR leukemia. The note with it: 10 µM.
Another experiment relates to RPMI-8226 leukemia. The note with it: 10 µM.
A further experiment concerns OVCAR-8 ovarian. The note with it: 10 µM.
The test system of another experiment is OVCAR-5 ovarian. The note with it: 10 µM.
The test system of the next experiment is OVCAR-4 ovarian. The note with it: 10 µM.
The next experiment deals with SK-OV-3 ovarian. The note with it: 10 µM.
For the next experiment, the system named is IGROV1 ovarian. The note with it: 10 µM.
Another experiment concerns OVCAR-3 ovarian. The note with it: 10 µM.
In a further experiment the test system is HS 578T breast. The note with it: 10 µM.
The test system of a further experiment is NCI/ADR-RES ovarian. The note with it: 10 µM.
The test system of the next experiment is T-47D breast. The note with it: 10 µM.
In another experiment the test system is BT-549 breast. The note with it: 10 µM.
A further experiment deals with MDA-MB-435 melanoma. The note with it: 10 µM.
A further experiment deals with SW-620 colon. The note with it: 10 µM.
The next experiment has as its system MCF7 breast. The note with it: 10 µM unless noted.
The next experiment deals with HCT-116 colon. The note with it: 10 µM.
For another experiment, the system named is HCC-2998 colon. The note with it: 10 µM.
A further experiment deals with KM12 colon. The note with it: 10 µM.

Compounds without any hit were thinned out: in the full panel of roughly 83,000, 20% have a hit.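 Activity criterion: percent growth below 10, measured after cells in 96-well plates were exposed to a single compound concentration for 48 hours.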 A number with no mark means an inactive call. Calls of active or inactive are those of the source.

As to `Cc1nc2ccccc2c2nnc(SCC(=O)N(Cc3ccccc3)c3ccccc3)n12`, the growth was 67.6% in the experiment with SR leukemia; 78.8% with RPMI-8226 leukemia; 100% with OVCAR-8 ovarian; 95% with OVCAR-5 ovarian; 91.7% with OVCAR-4 ovarian; 93.8% in the experiment with SK-OV-3 ovarian. For the same compound, the growth was 71.6% in the experiment with IGROV1 ovarian; 93.4% in the experiment with OVCAR-3 ovarian; 93.9% in the experiment on HS 578T breast; 96.1% with NCI/ADR-RES ovarian; 76.4% in the experiment on T-47D breast; 87.2% in the experiment on BT-549 breast. In addition, the growth in the experiment on MDA-MB-435 melanoma is 96%; with SW-620 colon, 93.5%; in the experiment on MCF7 breast it was 102%; in the experiment on HCT-116 colon, 43.1%; in the experiment with HCC-2998 colon it was 110%; with KM12 colon, 129%.

With `CC(=O)OCC(=O)[C@@]1(O)CC[C@H]2[C@@H]3CC[C@@H]4C[C@H](O)CC[C@]4(C)[C@H]3C(=O)C[C@@]21C`, the growth in the experiment on SR leukemia was 95.2%; with RPMI-8226 leukemia, 95.1%; with OVCAR-8 ovarian, 107%; with OVCAR-5 ovarian it was 112%; in the experiment with OVCAR-4 ovarian it was 116%; in the experiment on SK-OV-3 ovarian, 109%. The growth was 93.3% in the experiment on IGROV1 ovarian; 122% with OVCAR-3 ovarian; 100% with HS 578T breast; 110% in the experiment on NCI/ADR-RES ovarian; 108% with T-47D breast; 102% with BT-549 breast. The growth with MDA-MB-435 melanoma was 103%; in the experiment with SW-620 colon it was 103%; in the experiment with MCF7 breast, 108%; in the experiment with HCT-116 colon, 99.9%; in the experiment on HCC-2998 colon, 97.5%; in the experiment on KM12 colon it was 112%.

In the case of `C#CC(C(C)C)N(CCO)CCCC` (centres undefined), the growth in the experiment with SR leukemia was 101%; in the experiment on RPMI-8226 leukemia it was 101%; with OVCAR-8 ovarian it was 105%; in the experiment on OVCAR-5 ovarian it was 92.4%; in the experiment with OVCAR-4 ovarian it was 101%; in the experiment with SK-OV-3 ovarian, 106%. Also, the growth in the experiment on IGROV1 ovarian was 115%; in the experiment on OVCAR-3 ovarian, 111%; in the experiment on HS 578T breast, 102%; with NCI/ADR-RES ovarian, 110%; with T-47D breast, 100%; in the experiment on BT-549 breast, 112%. Also, the growth was 98.6% in the experiment on MDA-MB-435 melanoma; 107% in the experiment with SW-620 colon; 93.9% in the experiment with MCF7 breast; 104% in the experiment on HCT-116 colon; 111% with HCC-2998 colon; 109% in the experiment on KM12 colon.

In the case of `CC(O)COc1ccc(-c2ccccc2)cc1` (centres undefined), the growth in the experiment on SR leukemia is 94.4%; with RPMI-8226 leukemia, 97.7%; in the experiment with OVCAR-8 ovarian, 108%; with OVCAR-5 ovarian it was 98.9%; in the experiment with OVCAR-4 ovarian, 111%; in the experiment with SK-OV-3 ovarian it was 105%. Moreover, the growth in the experiment with IGROV1 ovarian was 115%; in the experiment with OVCAR-3 ovarian it was 108%; in the experiment on HS 578T breast, 106%; with NCI/ADR-RES ovarian, 110%; with T-47D breast it was 94%; in the experiment with BT-549 breast it was 104%. The growth was 104% with MDA-MB-435 melanoma; 103% in the experiment on SW-620 colon; 100% with MCF7 breast; 97.7% in the experiment on HCT-116 colon; 105% in the experiment with KM12 colon.

Regarding `O=C1C=C(Nc2ccc([N+](=O)[O-])cc2)c2ccccc2C1=O`, the growth is 23.9% in the experiment on SR leukemia; 18% in the experiment on RPMI-8226 leukemia; 35.1% in the experiment on OVCAR-8 ovarian; 86.9% in the experiment on OVCAR-5 ovarian; 45.3% in the experiment on OVCAR-4 ovarian; 62.3% in the experiment on SK-OV-3 ovarian. Also, the growth with IGROV1 ovarian was 60.8%; with OVCAR-3 ovarian, 7.94% (active); in the experiment on HS 578T breast it was 47.5%; in the experiment on NCI/ADR-RES ovarian it was 32.5%; in the experiment with T-47D breast it was 20%; in the experiment with BT-549 breast, -1.53% (active). The growth with MDA-MB-435 melanoma is -88.2% (active); in the experiment with SW-620 colon, 40.4%; with MCF7 breast it was 26.5%; with HCT-116 colon, 18%; in the experiment on HCC-2998 colon, 72.4%; with KM12 colon, 32.4%.

Turning to `O=c1[nH]c(O)c(/C=C2/C=Nc3ccccc32)[nH]1`, the growth in the experiment with SR leukemia is 76.3%; with RPMI-8226 leukemia it was 78%; in the experiment with OVCAR-8 ovarian it was 98.1%; in the experiment with OVCAR-5 ovarian, 96%; with OVCAR-4 ovarian, 90%; in the experiment with SK-OV-3 ovarian, 112%. In addition, the growth in the experiment with IGROV1 ovarian was 93.8%; with OVCAR-3 ovarian, 100%; in the experiment on HS 578T breast it was 95.1%; with NCI/ADR-RES ovarian it was 96.4%; in the experiment on T-47D breast it was 85.5%; with BT-549 breast, 107%. For the same compound, the growth is 102% in the experiment on MDA-MB-435 melanoma; 104% in the experiment with SW-620 colon; 56.3% with MCF7 breast; 96.4% with HCT-116 colon; 88.4% with KM12 colon.

In the case of `O=C(O)[C@@H]1[C@H]2C[C@H]3c4[nH]c5ccccc5c4CCN3C[C@@H]2CC[C@@H]1O`, the growth is 115% in the experiment with SR leukemia; 111% in the experiment with RPMI-8226 leukemia; 87.6% in the experiment with OVCAR-8 ovarian; 105% in the experiment on OVCAR-5 ovarian; 103% in the experiment on OVCAR-4 ovarian; 115% with SK-OV-3 ovarian. The growth with IGROV1 ovarian is 114%; with OVCAR-3 ovarian, 111%; in the experiment with HS 578T breast, 102%; in the experiment on NCI/ADR-RES ovarian, 112%; in the experiment on T-47D breast, 114%; in the experiment on MDA-MB-435 melanoma, 113%. Also, the growth in the experiment with SW-620 colon was 100%; in the experiment on MCF7 breast, 103%; in the experiment on HCT-116 colon, 92.6%; with HCC-2998 colon, 135%; with KM12 colon it was 113%.

As for `OCCN1CCOCC1`, the growth in the experiment on SR leukemia was 104%; in the experiment on RPMI-8226 leukemia it was 107%; in the experiment with OVCAR-8 ovarian, 110%; in the experiment with OVCAR-5 ovarian it was 101%; with OVCAR-4 ovarian, 110%; in the experiment with SK-OV-3 ovarian it was 109%. The growth was 117% with IGROV1 ovarian; 122% with OVCAR-3 ovarian; 106% in the experiment with HS 578T breast; 116% in the experiment on NCI/ADR-RES ovarian; 106% with T-47D breast; 115% in the experiment with BT-549 breast. In addition, the growth with MDA-MB-435 melanoma is 116%; with SW-620 colon, 113%; with MCF7 breast it was 94.8%; in the experiment on HCT-116 colon, 97.2%; in the experiment with KM12 colon it was 111%.

Regarding `CCOC(=O)C(O)C(O)C(=O)OCC` (centres undefined), the growth was 104% in the experiment with SR leukemia; 110% in the experiment with RPMI-8226 leukemia; 105% with OVCAR-8 ovarian; 100% in the experiment with OVCAR-5 ovarian; 110% in the experiment on OVCAR-4 ovarian; 108% with SK-OV-3 ovarian. In addition, the growth in the experiment on IGROV1 ovarian was 115%; in the experiment with OVCAR-3 ovarian, 107%; with HS 578T breast, 103%; in the experiment on NCI/ADR-RES ovarian it was 108%; in the experiment on T-47D breast, 98%; with BT-549 breast, 107%. The growth was 101% in the experiment on SW-620 colon; 107% in the experiment with MCF7 breast; 103% in the experiment on HCT-116 colon; 111% with HCC-2998 colon; 102% in the experiment on KM12 colon.

On to `O=c1cc(-c2ccccc2)nc2cc(-c3ccco3)[nH]n12`, for which the growth in the experiment with SR leukemia was 13.1%; in the experiment on RPMI-8226 leukemia it was 71.6%; with OVCAR-8 ovarian, 101%; in the experiment on OVCAR-5 ovarian it was 116%; with OVCAR-4 ovarian, 91.5%; with SK-OV-3 ovarian, 90.3%. Further, the growth with IGROV1 ovarian was 70.5%; in the experiment on OVCAR-3 ovarian, 93.7%; with HS 578T breast, 89.2%; with NCI/ADR-RES ovarian it was 98.9%; in the experiment on T-47D breast, 65.4%; in the experiment with MDA-MB-435 melanoma it was 41.8%. The growth in the experiment with SW-620 colon was 81.7%; in the experiment with MCF7 breast, 28%; in the experiment on HCT-116 colon, 90.3%; in the experiment with HCC-2998 colon it was 91.7%; with KM12 colon, 69.5%.
